Measured values taken from PubChem BioAssay AID1159537 (DiRusso Lab, Biochemistry Department, University of Nebraska, 2015).
About 370 (0.84%) of roughly 44,000 compounds were called active. The rule behind the calls is not given here. This excerpt belongs to a sample that is enriched for actives.

Experiment: inducers of TAG accumulation in Chlamydomonas, primary screen, qHTS, Chlamydomonas reinhardtii (AID 1159537);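 note: hits raise Nile Red signal meaning more stored TAG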
Settings: Nile Red fluorescence, 72 h

Row | SMILES | outcome
1 | Cc1cccc(OCC(=O)N2CCN(Cc3ccccc3)CC2)c1C | inactive [screened at 10 µM (by protocol)]
2 | O=[N+]([O-])c1ccc(CN2CCN(c3cccc(Cl)c3)CC2)cc1 | inactive
3 | O=C(Nc1cccc(OC(=O)N2CCCCC2)c1)N1CCOCC1 | inactive
4 | Nc1ccc(-c2ccc(N)c(N)c2)cc1N | inactive [screened at 10 µM (by protocol)]
5 | CCN(CC)CCNc1ccc([N+](=O)[O-])c2cccnc12 | inactive [screened at 10 µM (by protocol)]
6 | CCN(CC)CC#CCOc1ccccc1 | active [screened at 10 µM (by protocol)]
7 | CN1CCN(Cc2cc(Br)cs2)CC1 | inactive [screened at 10 µM (by protocol)]
8 | CCC1(c2ccccc2)C(=O)NC(=O)N(C)C1=O (stereo not given) | inactive
9 | Fc1cccc(Cl)c1CN1CCN(c2ccccc2)CC1 | inactive
10 | Cc1ccc(C)c(N2CCN(Cc3ccc([N+](=O)[O-])cc3)CC2)c1 | active
11 | COc1ccccc1N1CCN(Cc2cccc([N+](=O)[O-])c2)CC1 | inactive
12 | CCN1CCN(CC2=CC[C@H]3C[C@@H]2C3(C)C)CC1 | inactive [screened at 10 µM (by protocol)]
13 | N#CC(/C=C/c1ccccc1)N1CCOCC1 (stereo not given) | inactive
14 | CN1CCCN(CC2=CC[C@H]3C[C@@H]2C3(C)C)CC1 | active [screened at 10 µM (by protocol)]
15 | O=c1cccc2n1CC1CC2CN(c2nc(N3CCOCC3)nc(N3CCOCC3)n2)C1 (stereo not given) | inactive
